Records with an inconclusive call do not appear. A number with no mark means an inactive call. The source made the active and inactive calls. Calls come from the whole dose curve; as a rule, active = well fitted cell-killing curve with a large enough effect in the repeat runs; inconclusive = weak or mixed curves, or effect the other way; inactive = flat fitted curve, though single readings scatter.
assay: cAMP Responsive Elements (CRE) small molecule antagonists, cell-based qHTS assay: qHTS cell viability counter screen (AID 2060913); details: CRE-bla HEK293T viability, CellTiter-Glo luminescence, 5 h; series mostly up to 92.4 µM; viability change, negative = cytotoxic: at the top concentration; note: nearly all actives have a fitted effect of over 40% in size
Method in brief: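 Steps: cells plated and held 18 hrs at 37 C/5% CO2; compounds and NKH477 (0.25 uM final) added; 3 hrs incubation; reporter substrate read; CellTiter-Glo added to measure cytotoxicity by luminescence.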
% is set by controls: 0 for no effect and ±100 for the full control effect; potency is the fitted concentration of half-maximal effect.

Row | Compound | viability change, negative = cytotoxic | Potency
1 | CN(C)CCCN1c2ccccc2Sc2ccccc21 | -3.7% [at 42.5 µM] | 
2 | O=C(Nc1ccc(S(=O)(=O)N2CCOCC2)cc1)c1cc(Cl)ccc1NS(=O)(=O)c1ccc(Cl)s1 | 4.75% [at 42.5 µM] | 
3 | CC(C)NC(=O)NC(C)C | -0.726% | 
4 | CCCCCCCCCCCCCCN(C)C | 8.85% [at 18.9 µM] | 
5 | C[C@@H](O)[C@H](N)C(=O)O | -1.62% [at 18.9 µM] | 
6 | O=C(CC(C(=O)OC1CCCCC1)S(=O)(=O)O)OC1CCCCC1 (stereo not given) |  | inactive
7 | CCCCCCOC(=O)NC(=N)c1ccc(NCc2nc3cc(C(=O)N(CCC(=O)OCC)c4ccccn4)ccc3n2C)cc1 |  | 26.6 µM (active)
8 | CCOc1cc(N)c(Cl)cc1C(=O)NCC1CN(Cc2ccc(F)cc2)CCO1 (stereo not given) | -0.53% [at 42.5 µM] | 
9 | CC1(C)[C@H]2CC[C@](C)(C2)[C@H]1O | 2.63% | 
10 | COC(=O)c1c(Cl)c(Cl)c(C(=O)OC)c(Cl)c1Cl |  | inactive
11 | CC(C)=CCCC(C)CCOC(=O)C(C)C (stereo not given) | 1.89% | 
12 | OCC(CO)(CO)COCC(CO)(CO)CO | -1.69% | 
13 | O=S1(=O)c2cccc3cccc(c23)N1CCCN1CCN(c2ccc(F)cc2)CC1 | 13.7% [at 42.5 µM] | 
14 | O=C1Cc2cc(Cl)ccc2N1 | 4.44% [at 42.5 µM] | 
15 | CCCCCCCC/C=C\CCCCCCCC(=O)NCc1ccc(O)c(OC)c1 | 8.66% [at 42.5 µM] | 
16 | Nc1ccn([C@@H]2O[C@H](CO)[C@@H](O)C2O)c(=O)n1 (stereo not given in full) | 2.77% | 
17 | CC(C)CC(C)(N)C#N (stereo not given) | -8.44% | 
18 | N[C@@H](CS)C(=O)O | -2.19% | 
19 | C=C(C)C1CCC(C)(O)CC1 (stereo not given) | 0.795% | 
20 | C=C(CC)C(=O)c1ccc(OCC(=O)O)c(Cl)c1Cl |  | inactive

Row | Compound | viability change, negative = cytotoxic | Potency
21 | CCC(C)NC(N)=O (stereo not given) | 2.05% | 
22 | CCCCCC/C=C/C=O | 1.14% | 
23 | Cc1ccc(C(C)OC(=O)C2(C)CCC(C(=O)O)C2(C)C)cc1 (stereo not given) | 1.43% [at 42.5 µM] | 
24 | CCCC(O)C(O)CO (stereo not given) | -0.827% | 
25 | CN(C)c1ccc(N=Nc2ccccc2C(=O)O)cc1 | 6.5% | 
26 | Clc1nc2ccccc2s1 | -1.37% | 
27 | CC(CO)Oc1ccccc1 (stereo not given) | 10.2% | 
28 | CCCC(=O)O[C@]1(C(=O)CCl)[C@@H](C)C[C@H]2[C@@H]3CCC4=CC(=O)C=C[C@]4(C)[C@@]3(F)C(=O)C[C@@]21C | -15.4% [at 42.5 µM] | 
29 | COC(=O)CCCCCCCC(=O)OC | 4.66% | 
30 | CCN1CCC[C@H]1CNC(=O)c1cc(S(N)(=O)=O)ccc1OC | 5.98% [at 42.5 µM] | 
31 | O=c1[nH]sc2cc(Cl)ccc12 | 7.05% [at 42.5 µM] | 
32 | NC(=O)NC1NC(=O)NC1=O (stereo not given) |  | inactive
33 | ON=C1CCCC1 | -15.4% | 
34 | CCOc1nc2cccc(C(=O)OC(C)OC(=O)OC3CCCCC3)c2n1Cc1ccc(-c2ccccc2-c2nn[nH]n2)cc1 (stereo not given) |  | 48.5 µM (active)
35 | COc1ccc(OC)c(NC(=O)CC(C)=O)c1 | 4.24% | 
36 | CN(C)CCCO[C@@H]1[C@H]2OC(C)(C)O[C@H]2O[C@@H]1C(O)CO (stereo not given in full) | 3.05% [at 42.5 µM] | 
37 | O=C(O)c1ccccc1[N+](=O)[O-] | 3.04% | 
38 | CCN(CC)CCOC(=O)C1(c2ccccc2)CCCC1 | -3.95% [at 42.5 µM] | 
39 | CC(CCO)CCc1ccccc1 (stereo not given) | -0.841% | 
40 | Oc1ccc(Oc2ccccc2)cc1 | 3.29% | 

Source: PubChem BioAssay (Tox21)
